# Source: publication PMC7862700, “An all-to-all approach to the identification of sequence-specific readers for epigenetic DNA modifications on cytosine”
# How the values were obtained:
# Experiment in all cases: DAPPL (digital affinity profiling via proximity ligation, sequencing); 10 mM Tris-HCl pH 7.5, 50 mM NaCl, 1 mM DTT, 4% glycerol, room temperature, 30 min; GST-TFs on glutathione beads, 16-mer random dsDNA library, 0.1% formaldehyde crosslink after washing; high values mean tight binding
# Settings in all cases: protein: recombinant; tags: N-terminal GST; dsDNA, one strand shown
# FLI1 = target: T1, FLI1 (Homo sapiens, UniProt Q01543 1-452)
# T1 sequence: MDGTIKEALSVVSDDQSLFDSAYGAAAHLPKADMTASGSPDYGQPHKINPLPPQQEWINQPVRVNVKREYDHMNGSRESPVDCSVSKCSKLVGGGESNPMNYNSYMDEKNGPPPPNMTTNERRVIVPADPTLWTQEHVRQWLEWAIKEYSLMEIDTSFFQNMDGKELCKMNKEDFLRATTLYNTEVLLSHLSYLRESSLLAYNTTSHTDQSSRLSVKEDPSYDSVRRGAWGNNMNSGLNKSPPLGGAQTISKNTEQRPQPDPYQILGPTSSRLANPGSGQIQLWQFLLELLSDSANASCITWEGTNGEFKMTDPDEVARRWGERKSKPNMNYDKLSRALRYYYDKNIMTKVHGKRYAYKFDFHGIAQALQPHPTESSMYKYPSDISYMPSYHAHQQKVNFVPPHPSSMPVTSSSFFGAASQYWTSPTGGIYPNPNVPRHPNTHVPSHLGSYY
# In short: (§1)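 The binding signal reported is, for every hexamer, its read frequency for a factor over its read frequency for the tag-only sample. Reads came from pools of yeast-expressed, GST-fused human transcription factors on glutathione beads, barcoded with DNA and mixed with that sample, which were incubated with 200 nmole of a random double-stranded 16-mer DNA library in Tris/NaCl/DTT/glycerol buffer at room temperature for 30 min. After washing, the pools were crosslinked with 0.1% formaldehyde, proximity-ligated with BsaI/T4 ligase for 1 h at 37 °C, PCR-amplified and sequenced on an Illumina NextSeq500.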
# ELK1 = target: T2, ELK1 (Homo sapiens, UniProt P19419 1-428)
# T2 sequence: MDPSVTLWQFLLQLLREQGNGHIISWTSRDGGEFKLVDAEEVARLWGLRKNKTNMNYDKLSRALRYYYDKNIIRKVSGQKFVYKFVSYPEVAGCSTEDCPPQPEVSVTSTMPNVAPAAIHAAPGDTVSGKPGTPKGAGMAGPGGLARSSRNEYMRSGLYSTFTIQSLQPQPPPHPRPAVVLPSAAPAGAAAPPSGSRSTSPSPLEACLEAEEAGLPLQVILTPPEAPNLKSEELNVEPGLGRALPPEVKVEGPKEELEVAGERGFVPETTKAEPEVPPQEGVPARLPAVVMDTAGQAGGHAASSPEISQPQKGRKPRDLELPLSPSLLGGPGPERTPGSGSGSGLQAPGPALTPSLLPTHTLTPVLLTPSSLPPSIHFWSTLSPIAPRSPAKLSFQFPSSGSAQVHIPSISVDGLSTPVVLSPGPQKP
# In short: as §1
# GABPA = target: T3, GABPA (Homo sapiens, UniProt Q06546 1-454)
# T3 sequence: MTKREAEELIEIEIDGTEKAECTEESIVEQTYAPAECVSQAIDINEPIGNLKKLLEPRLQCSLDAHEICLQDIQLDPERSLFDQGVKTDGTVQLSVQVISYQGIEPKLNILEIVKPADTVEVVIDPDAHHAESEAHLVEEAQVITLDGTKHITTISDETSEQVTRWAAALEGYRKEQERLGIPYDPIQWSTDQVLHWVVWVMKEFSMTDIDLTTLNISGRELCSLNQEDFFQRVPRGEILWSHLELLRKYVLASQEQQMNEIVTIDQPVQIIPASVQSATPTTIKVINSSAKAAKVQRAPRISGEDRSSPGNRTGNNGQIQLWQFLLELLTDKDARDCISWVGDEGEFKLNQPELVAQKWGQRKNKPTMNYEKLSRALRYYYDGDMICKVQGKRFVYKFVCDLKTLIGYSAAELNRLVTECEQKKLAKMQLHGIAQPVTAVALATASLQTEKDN
# In short: as §1
# ERG = target: T4, ERG (Homo sapiens, UniProt P11308 1-479)
# T4 sequence: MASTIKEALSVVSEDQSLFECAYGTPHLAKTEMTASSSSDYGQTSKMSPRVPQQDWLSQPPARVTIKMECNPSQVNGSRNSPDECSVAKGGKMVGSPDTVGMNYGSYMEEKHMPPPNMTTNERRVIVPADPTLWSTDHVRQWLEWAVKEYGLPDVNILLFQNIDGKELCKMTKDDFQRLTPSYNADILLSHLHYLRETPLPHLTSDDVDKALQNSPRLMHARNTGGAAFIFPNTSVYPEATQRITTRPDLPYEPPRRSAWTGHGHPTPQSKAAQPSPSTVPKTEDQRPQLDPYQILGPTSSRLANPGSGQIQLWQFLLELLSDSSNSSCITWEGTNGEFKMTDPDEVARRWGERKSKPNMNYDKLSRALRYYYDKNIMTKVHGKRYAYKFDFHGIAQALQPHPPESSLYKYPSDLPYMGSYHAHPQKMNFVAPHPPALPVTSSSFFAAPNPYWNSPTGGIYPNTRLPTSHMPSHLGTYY
# In short: as §1
# ELF1 = ELF1 (Homo sapiens, UniProt P32519 1-619)
# ELF1, sequence (P32519 whole entry): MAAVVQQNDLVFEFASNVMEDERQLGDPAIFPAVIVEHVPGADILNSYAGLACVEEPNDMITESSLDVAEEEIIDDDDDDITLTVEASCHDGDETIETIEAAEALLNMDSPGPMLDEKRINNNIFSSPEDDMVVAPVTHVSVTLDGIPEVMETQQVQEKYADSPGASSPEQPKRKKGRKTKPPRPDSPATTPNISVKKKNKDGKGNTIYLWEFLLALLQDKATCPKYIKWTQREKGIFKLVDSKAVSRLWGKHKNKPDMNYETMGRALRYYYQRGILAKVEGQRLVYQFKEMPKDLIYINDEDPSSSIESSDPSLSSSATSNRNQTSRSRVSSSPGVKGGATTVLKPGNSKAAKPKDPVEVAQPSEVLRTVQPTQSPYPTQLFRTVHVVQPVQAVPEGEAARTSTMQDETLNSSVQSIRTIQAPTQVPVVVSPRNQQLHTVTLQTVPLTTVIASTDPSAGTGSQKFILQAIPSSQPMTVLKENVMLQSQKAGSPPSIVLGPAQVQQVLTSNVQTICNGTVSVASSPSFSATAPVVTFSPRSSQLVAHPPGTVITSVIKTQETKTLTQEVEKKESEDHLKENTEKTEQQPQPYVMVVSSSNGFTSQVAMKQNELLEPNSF
# In short: as §1
# EHF = target: T5, EHF (Homo sapiens, UniProt Q9NZC4 1-300)
# T5 sequence: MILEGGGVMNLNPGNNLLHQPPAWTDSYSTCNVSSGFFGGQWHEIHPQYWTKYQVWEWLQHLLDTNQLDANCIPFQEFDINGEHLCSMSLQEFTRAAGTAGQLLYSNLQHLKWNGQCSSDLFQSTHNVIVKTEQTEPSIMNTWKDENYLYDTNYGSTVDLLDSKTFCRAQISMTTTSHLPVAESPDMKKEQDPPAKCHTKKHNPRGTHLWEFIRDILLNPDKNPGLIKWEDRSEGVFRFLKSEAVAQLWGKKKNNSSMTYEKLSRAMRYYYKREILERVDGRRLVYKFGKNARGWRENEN
# In short: as §1
# SPI1 = SPI1 (Homo sapiens, UniProt P17947 1-270)
# In short: as §1
# SPIB = SPIB (Homo sapiens, UniProt Q01892 1-262)
# SPIB, sequence (Q01892 whole entry): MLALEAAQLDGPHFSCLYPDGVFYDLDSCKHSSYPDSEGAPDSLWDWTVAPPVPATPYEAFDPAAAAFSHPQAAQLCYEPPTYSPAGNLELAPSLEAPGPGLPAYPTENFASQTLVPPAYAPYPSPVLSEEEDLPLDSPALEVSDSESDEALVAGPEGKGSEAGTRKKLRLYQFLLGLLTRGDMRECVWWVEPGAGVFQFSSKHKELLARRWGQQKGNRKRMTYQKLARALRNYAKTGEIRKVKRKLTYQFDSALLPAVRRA
# In short: as §1
# ELK3 = target: T6, ELK3 (Homo sapiens, UniProt P41970 1-407)
# T6 sequence: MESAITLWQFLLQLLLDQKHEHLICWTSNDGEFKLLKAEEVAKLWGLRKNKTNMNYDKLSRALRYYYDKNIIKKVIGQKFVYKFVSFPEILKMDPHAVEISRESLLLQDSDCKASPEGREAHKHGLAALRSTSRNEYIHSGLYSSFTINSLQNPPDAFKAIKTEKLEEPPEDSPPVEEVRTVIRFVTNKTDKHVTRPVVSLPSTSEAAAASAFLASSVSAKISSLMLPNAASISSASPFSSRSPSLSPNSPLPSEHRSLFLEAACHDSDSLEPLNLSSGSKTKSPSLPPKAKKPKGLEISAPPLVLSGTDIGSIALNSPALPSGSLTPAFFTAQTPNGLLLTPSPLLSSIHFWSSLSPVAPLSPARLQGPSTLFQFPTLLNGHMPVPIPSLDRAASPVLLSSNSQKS
# In short: as §1
sequence,measurement,setting,value
TGGCTA,binding signal,FLI1,"1.15 fold enrichment (6-mer frequency, TF over GST control)"
same,binding signal,ELK1,"1.23 fold enrichment (6-mer frequency, TF over GST control)"
same,binding signal,GABPA,"1.24 fold enrichment (6-mer frequency, TF over GST control)"
same,binding signal,ERG,"1.17 fold enrichment (6-mer frequency, TF over GST control)"
same,binding signal,ELF1,"1.22 fold enrichment (6-mer frequency, TF over GST control)"
same,binding signal,EHF,"1.19 fold enrichment (6-mer frequency, TF over GST control)"
same,binding signal,SPI1,"1.2 fold enrichment (6-mer frequency, TF over GST control)"
same,binding signal,SPIB,"1.31 fold enrichment (6-mer frequency, TF over GST control)"
same,binding signal,ELK3,"1.14 fold enrichment (6-mer frequency, TF over GST control)"
ACTTAT,binding signal,FLI1,"1.4 fold enrichment (6-mer frequency, TF over GST control)"
same,binding signal,ELK1,"1.4 fold enrichment (6-mer frequency, TF over GST control)"
same,binding signal,GABPA,"1.47 fold enrichment (6-mer frequency, TF over GST control)"
same,binding signal,ERG,"1.37 fold enrichment (6-mer frequency, TF over GST control)"
same,binding signal,ELF1,"1.46 fold enrichment (6-mer frequency, TF over GST control)"
same,binding signal,EHF,"1.41 fold enrichment (6-mer frequency, TF over GST control)"
same,binding signal,SPI1,"1.39 fold enrichment (6-mer frequency, TF over GST control)"
same,binding signal,SPIB,"1.38 fold enrichment (6-mer frequency, TF over GST control)"
same,binding signal,ELK3,"1.5 fold enrichment (6-mer frequency, TF over GST control)"
GCTCCA,binding signal,FLI1,"1.23 fold enrichment (6-mer frequency, TF over GST control)"
same,binding signal,ELK1,"1.17 fold enrichment (6-mer frequency, TF over GST control)"
same,binding signal,GABPA,"1.33 fold enrichment (6-mer frequency, TF over GST control)"
same,binding signal,ERG,"1.18 fold enrichment (6-mer frequency, TF over GST control)"
same,binding signal,ELF1,"1.2 fold enrichment (6-mer frequency, TF over GST control)"
same,binding signal,EHF,"1.19 fold enrichment (6-mer frequency, TF over GST control)"
same,binding signal,SPI1,"1.28 fold enrichment (6-mer frequency, TF over GST control)"
same,binding signal,SPIB,"1.3 fold enrichment (6-mer frequency, TF over GST control)"
same,binding signal,ELK3,"1.17 fold enrichment (6-mer frequency, TF over GST control)"
CTAACT,binding signal,FLI1,"1.36 fold enrichment (6-mer frequency, TF over GST control)"
same,binding signal,ELK1,"1.35 fold enrichment (6-mer frequency, TF over GST control)"
same,binding signal,GABPA,"1.36 fold enrichment (6-mer frequency, TF over GST control)"
same,binding signal,ERG,"1.37 fold enrichment (6-mer frequency, TF over GST control)"
same,binding signal,ELF1,"1.37 fold enrichment (6-mer frequency, TF over GST control)"
same,binding signal,EHF,"1.25 fold enrichment (6-mer frequency, TF over GST control)"
same,binding signal,SPI1,"1.36 fold enrichment (6-mer frequency, TF over GST control)"
same,binding signal,SPIB,"1.35 fold enrichment (6-mer frequency, TF over GST control)"
same,binding signal,ELK3,"1.29 fold enrichment (6-mer frequency, TF over GST control)"
TTTGCA,binding signal,FLI1,"1.27 fold enrichment (6-mer frequency, TF over GST control)"
same,binding signal,ELK1,"1.33 fold enrichment (6-mer frequency, TF over GST control)"
same,binding signal,GABPA,"1.34 fold enrichment (6-mer frequency, TF over GST control)"
same,binding signal,ERG,"1.29 fold enrichment (6-mer frequency, TF over GST control)"
same,binding signal,ELF1,"1.32 fold enrichment (6-mer frequency, TF over GST control)"
same,binding signal,EHF,"1.19 fold enrichment (6-mer frequency, TF over GST control)"
same,binding signal,SPI1,"1.22 fold enrichment (6-mer frequency, TF over GST control)"
same,binding signal,SPIB,"1.29 fold enrichment (6-mer frequency, TF over GST control)"
same,binding signal,ELK3,"1.32 fold enrichment (6-mer frequency, TF over GST control)"
TAGTAC,binding signal,FLI1,"1.11 fold enrichment (6-mer frequency, TF over GST control)"
same,binding signal,ELK1,"1.13 fold enrichment (6-mer frequency, TF over GST control)"
same,binding signal,GABPA,"1.22 fold enrichment (6-mer frequency, TF over GST control)"
same,binding signal,ERG,"1.24 fold enrichment (6-mer frequency, TF over GST control)"
same,binding signal,ELF1,"1.16 fold enrichment (6-mer frequency, TF over GST control)"
same,binding signal,EHF,"1.08 fold enrichment (6-mer frequency, TF over GST control)"
same,binding signal,SPI1,"1.07 fold enrichment (6-mer frequency, TF over GST control)"
same,binding signal,SPIB,"1.06 fold enrichment (6-mer frequency, TF over GST control)"
same,binding signal,ELK3,"1.12 fold enrichment (6-mer frequency, TF over GST control)"
CGTTCG,binding signal,FLI1,"1.15 fold enrichment (6-mer frequency, TF over GST control)"
same,binding signal,ELK1,"1.14 fold enrichment (6-mer frequency, TF over GST control)"
same,binding signal,GABPA,"1.23 fold enrichment (6-mer frequency, TF over GST control)"
same,binding signal,ERG,"1.17 fold enrichment (6-mer frequency, TF over GST control)"
same,binding signal,ELF1,"1.22 fold enrichment (6-mer frequency, TF over GST control)"
same,binding signal,EHF,"1.25 fold enrichment (6-mer frequency, TF over GST control)"
same,binding signal,SPI1,"1.1 fold enrichment (6-mer frequency, TF over GST control)"
same,binding signal,SPIB,"1.14 fold enrichment (6-mer frequency, TF over GST control)"
same,binding signal,ELK3,"1.24 fold enrichment (6-mer frequency, TF over GST control)"
